Source: PubChem BioAssay (several laboratories)
Hits are enriched below; roughly 4.2% of the tested compounds scored in any of these assays.
tim23-1 inh – growth inhibitors of tim23-1 mutant yeast | S. cerevisiae tim23-1 growth, BacTiter-Glo luminescence, 24 h | inhibition, % at 20 µM | actives 1.3% (n = 330,000) | AID 463212;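 active = growth inhibition of the mutant yeast at or above 50%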;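 also: temperature-sensitive mutant grown at 25 °C; plate controls were DMSO-treated mutant yeast for no effect and medium wells lacking yeast for full effect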
PfHsp90 set2 – growth inhibition of yeast expressing Plasmodium Hsp90. AID 504621. S. cerevisiae expressing PfHsp90, BacTiter-Glo ATP, 48 h; yeast lacking PDR1 and PDR3 efflux regulators. actives 0.32% (n = 310,000). inhibition, % at 9.4 µM;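 active = every replicate shows inhibition above about 80%, whatever the replicate mean, limit read from the data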;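 also: 0% = DMSO neutral controls and 100% = 20 µM radicicol positive controls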
TIM10 inh – TIM10 yeast growth inhibition | S. cerevisiae TIM10 strain growth, BacTiter-Glo luminescence, 24 h | inhibition, % at 10 µM | actives 1.4% (n = 330,000);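 active = inhibition of 40% or more at the single tested concentration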;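 also: wild-type TIM10 isogenic control strain grown at permissive 25 °C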
NLRP3 yeast inh – inhibitors of NALP3 inflammasome in yeast; Yeast reconstituted NLRP3/ASC/caspase-1, beta-gal luminescence, 24 h; inhibition, % at 10 µM; actives 0.39% (n = 330,000); AID 2825;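 active = inhibition of 50% or more; inactive = inhibition below 50%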;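 also: plate controls were induced DMSO wells for no effect and uninduced yeast grown without galactose for full effect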
tim10-1 inh – tim10-1 yeast growth inhibition; actives 2.2% (n = 330,000); S. cerevisiae tim10-1 ts strain growth, BacTiter-Glo, 24 h; inhibition, % at 20 µM;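 active = inhibition of at least 40%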;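 also: mutant grown at 25 °C; 0% = DMSO wells with yeast and 100% = wells holding no yeast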
NALP1 inh – blocks the NALP1 inflammasome reconstituted in yeast; S. cerevisiae NALP1/ASC/caspase-1 growth, X-gal OD620, 72 h; inhibition, % at 10 µM; actives 0.61% (n = 280,000); AID 2071; in the data active = inhibition mostly above about 24%, no sharp cut-off; inactive = mostly below about 32%
tim23-1 confirm – confirmation of tim23-1 mutant yeast growth inhibitors | actives 83% (n = 4,400) | S. cerevisiae tim23-1 growth, BacTiter-Glo luminescence, 24 h | shares compounds with tim23-1 inh | inhibition, % at 20 µM;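 active = inhibition above about 39% in either of two replicate wells at 20 µM, limit read from the data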;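 also: temperature-sensitive tim23-1 mutant grown at 25 °C; 0% = DMSO wells with yeast and 100% = medium wells without yeast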
The depositor's hits bear a star; ! = a repeat was not active.

For N#Cc1ccc(COC(=O)C2CC(=O)N(CCc3ccccc3)C2)cc1 (stereo not given) the results were tim23-1 inh 30, PfHsp90 set2 21, TIM10 inh 16, NLRP3 yeast inh -14 and tim10-1 inh 32.
Screening CC(=O)c1ccc(N2CCN(CN3C(=O)CC4(CCCC4)C3=O)CC2)c(F)c1 returned tim23-1 inh 6, PfHsp90 set2 -8, TIM10 inh 4, NLRP3 yeast inh 13, tim10-1 inh -4 and NALP1 inh 8.
`O=S(=O)(CCN1CCN(c2ccccc2O)CC1)c1cc(Cl)ccc1Cl` gave tim23-1 inh 50*, PfHsp90 set2 -1, TIM10 inh 26, NLRP3 yeast inh 2, tim10-1 inh 39 and tim23-1 confirm 23.
For O=C(NCc1csc(-c2cccs2)n1)C1CCCCC1 the results were tim23-1 inh 16, PfHsp90 set2 39, TIM10 inh 9, NLRP3 yeast inh 38, tim10-1 inh 20 and NALP1 inh 16.
Cc1ccc(-c2ccc(C3C(C#N)=C(N)Oc4n[nH]c(C)c43)o2)cc1 (stereo not given) was read as tim23-1 inh 60*, PfHsp90 set2 -8, TIM10 inh 14, NLRP3 yeast inh 5, tim10-1 inh 26, NALP1 inh 14 and tim23-1 confirm 46*.
For N#C/C(=C\c1c(N2CCCCC2)nc2ccccn2c1=O)S(=O)(=O)c1ccccc1 the results were tim23-1 inh 40, PfHsp90 set2 -4, TIM10 inh 0, NLRP3 yeast inh 24, tim10-1 inh 39 and NALP1 inh 3.
Oc1ccccc1-c1cc(-c2ccc(F)cc2)n[nH]1 was read as tim23-1 inh 68*, PfHsp90 set2 7, TIM10 inh 25, NLRP3 yeast inh 20, tim10-1 inh 39, NALP1 inh 12 and tim23-1 confirm 61*.
`Cc1cc(C)c2cc(C#N)c(SCC(=O)Nc3cc(C)on3)nc2c1` gave tim23-1 inh -3, PfHsp90 set2 -26, TIM10 inh -16, NLRP3 yeast inh 12, tim10-1 inh 0 and NALP1 inh 6.
For CN(C)c1ccc(/C=N/NC(=O)c2ccc3c(c2)OCCO3)cc1 the results were tim23-1 inh 58*, PfHsp90 set2 -24, TIM10 inh 8, NLRP3 yeast inh 26, tim10-1 inh -9, NALP1 inh 8 and tim23-1 confirm 38.
Screening CCCC(CCC)c1nnc(NC(=O)c2ccco2)s1 returned tim23-1 inh 62*, PfHsp90 set2 -12, TIM10 inh 32, NLRP3 yeast inh 14, tim10-1 inh 39, NALP1 inh 15 and tim23-1 confirm 64*.
Screening CC1(c2nnc(Cc3ccccc3)o2)CC(c2cccc(Cl)c2)=NO1 (stereo not given) returned tim23-1 inh 17, TIM10 inh -3, NLRP3 yeast inh 18 and tim10-1 inh 4.
O=C(CSc1cccc[n+]1[O-])CSc1cccc[n+]1[O-] was read as tim23-1 inh 71*, PfHsp90 set2 8, TIM10 inh -19, NLRP3 yeast inh 7, tim10-1 inh 5, NALP1 inh 8 and tim23-1 confirm 61*.
For CCN(CC)c1ccc(/C=N/NC(=O)c2ccc3c(c2)OCCO3)cc1 the results were tim23-1 inh 59*, PfHsp90 set2 -10, TIM10 inh 36, NLRP3 yeast inh 23, tim10-1 inh 13, NALP1 inh 3 and tim23-1 confirm 57*.
`COc1cn(-c2ccccc2)nc1C(=O)Nc1ccc(C)cc1` gave tim23-1 inh 50*, PfHsp90 set2 26, TIM10 inh 30, NLRP3 yeast inh 26, tim10-1 inh -51, NALP1 inh 17 and tim23-1 confirm 39.
CC(NC(=O)c1ccccc1)C(=O)OCn1nnc2ccccc2c1=O (stereo not given) was read as tim23-1 inh 22, PfHsp90 set2 19, TIM10 inh 1, NLRP3 yeast inh 6 and tim10-1 inh 11.
`O=C(NC(=S)Nc1cccc(Cl)c1N1CCCCC1)c1cccs1` gave tim23-1 inh 53*, PfHsp90 set2 -11, TIM10 inh 38, NLRP3 yeast inh 19, tim10-1 inh 32, NALP1 inh -3 and tim23-1 confirm -131.
